Bioassay records as filed in PubChem BioAssay.
RORgamma inh: blocks mouse ROR gamma transcriptional activity. Potency, µM (doses to about 53.6 µM), for the others: at the top dose activity change, negative = inhibition, actives largely listed as inhibitors. Drosophila S2 Gal4-RORgamma UAS-luciferase reporter, 20 h. 310,000 tested, 5.4% active. P51450. AID 2551; further: potency means the concentration at half of the fitted maximal effect; on the % scale 0 is the no-effect control and ±100 the full control effect; nearly all actives have a fitted effect of over 60% in size
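Drosophila S2 cells stably expressing Gal4-DBD/mouse RORγ fusion under metallothionein promoter plus UAS-luciferase; compound 1 h, then 700 uM CuSO4 induction for 20 h at ambient temperature; inhibition read as reduced luminescence.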
Gal4-VP16 FLuc: counter-screen for ROR gamma inhibitors: Gal4-VP16 reporter; Potency, µM (highest dose often 53.6 µM), without a hit: top-dose activity, negative = inhibition, hits mostly inhibitors; Drosophila S2 Gal4-VP16 UAS-luciferase, luminescence, 20 h; 310,000 tested, 3.5% active;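 further: Gal4-VP16 expression switched on by copper sulfate through the metallothionein promoter; potency means the concentration at half of the fitted maximal effect; on the % scale 0 is the no-effect control and ±100 the full control effect; nearly all actives have a fitted effect of over 50% in size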
uPA surface inh: cell surface uPA generation inhibition; cell surface uPA generation assay, qHTS; Potency, µM (top dose mostly 38.3 µM), without a hit: top-dose activity change, negative = inhibition, hits mostly inhibitors; 330,000 tested, 0.31% active; active means well fitted inhibition curve with a large enough effect; inconclusive means small, poorly fitted or top-dose-only effect; inactive means no such curve, though single readings can be large or run the other way; tested in mouse RAW 264.7 cells; further: potency means the concentration at half of the fitted maximal effect; on the % scale 0 is the no-effect control and ±100 the full control effect; nearly all actives have a fitted effect of over 55% in size
TRPV1 agonist: activates the human vanilloid receptor TRPV1; Q8NER1; TRPV1-expressing cells, Fluo-8 calcium influx, agonist mode; activation, % at 8.33 µM; 320,000 tested, 0.19% active; in the data active means activation above about 80%; inconclusive means between about 30% and that limit; further: 0% is about no effect
Target sequence (Q8NER1 whole entry, looked up): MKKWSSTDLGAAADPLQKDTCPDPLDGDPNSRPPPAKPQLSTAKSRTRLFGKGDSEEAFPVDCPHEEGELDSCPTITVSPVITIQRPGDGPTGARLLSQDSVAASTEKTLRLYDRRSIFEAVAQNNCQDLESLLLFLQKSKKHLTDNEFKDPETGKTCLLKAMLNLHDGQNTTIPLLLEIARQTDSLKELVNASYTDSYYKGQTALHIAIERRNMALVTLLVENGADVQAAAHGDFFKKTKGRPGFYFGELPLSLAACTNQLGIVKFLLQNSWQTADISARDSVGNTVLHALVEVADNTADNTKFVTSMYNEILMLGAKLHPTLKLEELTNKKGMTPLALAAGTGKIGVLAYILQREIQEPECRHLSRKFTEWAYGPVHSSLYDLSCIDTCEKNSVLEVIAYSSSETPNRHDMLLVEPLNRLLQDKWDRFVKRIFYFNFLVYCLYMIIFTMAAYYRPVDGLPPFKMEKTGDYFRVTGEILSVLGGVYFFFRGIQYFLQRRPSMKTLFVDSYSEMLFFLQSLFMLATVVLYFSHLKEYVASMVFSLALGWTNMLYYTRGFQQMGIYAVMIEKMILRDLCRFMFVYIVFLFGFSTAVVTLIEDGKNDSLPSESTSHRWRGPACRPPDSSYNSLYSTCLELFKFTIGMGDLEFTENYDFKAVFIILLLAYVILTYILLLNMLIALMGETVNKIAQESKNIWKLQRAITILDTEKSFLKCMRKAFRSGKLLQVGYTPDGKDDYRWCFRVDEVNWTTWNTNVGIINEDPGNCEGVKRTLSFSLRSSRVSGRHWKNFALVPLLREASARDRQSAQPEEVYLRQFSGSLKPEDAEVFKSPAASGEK
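Fluo-8 calcium influx in TRPV1-expressing cells, kinetic read (ex 480/em 520 nm). Compound added and read 3 min for agonist activity, followed by capsaicin at EC20 final and 2 min further read for enhancement.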
TRPV1 PAM: potentiators of human vanilloid receptor 1 (TRPV1) | Q8NER1 | TRPV1-expressing cells, Fluo-8 calcium influx, capsaicin EC20 potentiation | potentiation, % at 8.33 µM | 320,000 tested, 0.02% active | AID 540277; in the data active means potentiation above about 80%; inconclusive means between about 30% and that limit; further: 0% is about no effect
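Cells expressing TRPV1 were dye-loaded with Fluo-8 and read kinetically: 10 s baseline, 3 min after compound (agonist portion), then 2 min after EC20 capsaicin (allosteric enhancer portion). Calcium-bound dye fluorescence at 480/520 nm.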
* marks the source's active call; other numbers are inactive results; ? = inconclusive; / = no result given; [ ] = dose if it differs, or a comment. The list is not random: actives were taken first. Their share in the collection is about 5.8%. Unless noted, the call rests on the fitted dose curve; in most records, active means well fitted curve in the direction sought with a large enough effect; inconclusive means small, poorly fitted or top-dose-only effect, or another doubt; inactive means no such curve, though single readings can be large; an effect the other way counts as inactive or inconclusive.

SMILES	RORgamma inh	Gal4-VP16 FLuc	uPA surface inh	TRPV1 agonist	TRPV1 PAM
O=C(NCCc1ccccc1)c1cccc(Br)n1	21%	12%	/	/	/
COc1ccccc1/C=C1\SC(=S)N(CCC(=O)NC2=NCCS2)C1=O	4.5µM*	-7%	2%	-4	1
O=C(Oc1ccc(Br)cc1C(=S)N1CCCC1)c1ccccc1F	-1%	-4%	9%	17	-4
COc1ccccc1NC(=S)NCc1ccc(Cl)cc1	11µM*	8.9µM*	-3%	10	2
COc1ccccc1NC(=S)N(c1ccccc1)C(C)C	?	-5%	-6%	0	15
Cn1c(-c2ccc(F)cc2)cnc1SCC(=O)N1CCCCC1	10µM*	?	-5%	?	-23
O=C(NCc1ccccn1)NC12CC3CC(CC(C3)C1)C2	-43%	4%	3%	-16	-24
CCN(CC)S(=O)(=O)c1ccc(C(=O)NNc2nc(-c3ccccc3)c3cc(Br)ccc3n2)cc1	20µM*	?	-2%	0	12
CCC(C(=O)Nc1ccncc1)c1ccccc1 (stereo unspecified)	?	13µM*	-3%	-1	3
Cc1cc(N2CCOCC2)ccc1/C=C\[N+](=O)[O-]	6.3µM*	10µM*	-17%	4	2
CCOc1ccc(NC(=S)NC(=O)c2cccnc2)c([N+](=O)[O-])c1	20µM*	18µM*	0%	1	1
O=C(COC(=O)CC(c1ccccc1)c1ccccc1)Nc1c(F)cccc1F	6%[10 µM]	-12%	/	12	-17
O=C(N/N=C/C=C\c1ccco1)c1cccnc1	13µM*	?	-1%	1	1
O=C(Nc1ccccc1)C1C(c2ccccc2)C1(Cl)Cl (stereo unspecified)	12%	-11%	4%	84*	-31
COC(=O)c1cc(NC(=S)NCc2ccc(Cl)cc2)cc(C(=O)OC)c1	?	?	1%	?	-15
CC(NC(=O)CN1C(=O)NC2(CCCC2)C1=O)c1ccc(Cl)cc1Cl (stereo unspecified)	/	/	-1%	/	/
CCC[C@@H]1O[C@@H]2C[C@@H]3[C@H]4CCC5=CC(=O)C=C[C@@]5(C)[C@H]4[C@H](O)C[C@@]3(C)[C@@]2(C(=O)CO)O1	-31%[16.9 µM]	-2%[17 µM]	/	/	/
CC(=O)c1ccc(OCC(=O)OCC(=O)Nc2sccc2C(N)=O)cc1	/	/	14%	1	-8
COc1ccc(C(=O)NC(=S)NCc2ccco2)cc1Br	3.5µM*	6.3µM*	0%	4	4
COc1cccc(NC(=S)N/N=C2\CC(C)(C)Oc3ccc(O)cc32)c1	7.1µM*	4.5µM*	-11%	1	1
COc1ccc(CC(=O)Nc2cccc(-c3nnc(-c4ccc(C)cc4)o3)c2)cc1OC	?	?	-30%	?	9
Cc1ccsc1C(=O)Nc1ccccc1N1CCCC1	/	/	-3%	1	-1
O=C1CSc2ccc(C(=O)Nc3cccc(S(=O)(=O)Nc4ccc(Br)cc4)c3)cc2N1	16µM*	10µM*	?	13	-27
CCNC(=S)NCc1ccc2c(c1)OCO2	-31%	-18%	6%	-1	6
CC(C)c1ccc(N(CC(=O)N2CCOCC2)S(C)(=O)=O)cc1	-25%	-8%	-1%	3	-7
SMILES	RORgamma inh	Gal4-VP16 FLuc	uPA surface inh	TRPV1 agonist	TRPV1 PAM
C=CCn1c(=S)[nH]c2sc3c(c2c1=O)CCCC3	0.4µM*	0.71µM*	-18%	-3	24
Cc1c(Cl)cccc1NC(=S)N1CCc2ccccc2C1	10µM*	?	0%	18	-11
Cc1cccc(Nc2nnc(SCC3CCCCO3)s2)c1 (stereo unspecified)	10µM*	-11%	-3%	?	-14
CCOc1ccc(-c2nc(C)c(C(C)=O)n2O)cc1	18%	25µM*	/	-2	10
COCc1nnc(NC(=O)c2ccc(S(=O)(=O)N3CCCC3)cc2)o1	4.5µM*	11µM*	9%	-4	3
CCN(CC)CCNC(=O)c1ccc(NC(=O)c2cc(S(=O)(=O)N3CCCCC3)ccc2C)cc1	/	/	2%	-1	14
CCOC(=O)c1ccc(S(=O)(=O)Nc2nc3cc(S(=O)(=O)NC4=NCCCCC4)ccc3s2)cc1	14µM*	?	-2%	4	-3
COC(=O)c1cc(N2C(=O)C3C(C2=O)C2(C)C=CC3(C)O2)ccc1Cl (stereo unspecified)	3.5µM*	5.6µM*	/	-1	-10
CN(C(=O)COC(=O)c1ccc2ccccc2n1)C1CCCCC1	/	/	-2%	/	/
O=[N+]([O-])c1cccc(-c2n[nH]c(=S)n2-c2ccccc2)c1	7.1µM*	-8%	-2%	0	12
CCC1=NC(c2ccccc2)N(O)C1(C)C (stereo unspecified)	2%	-1%	8%	0	7
O=S(=O)(CCN1CCOCC1)c1ccc(Oc2ccc(S(=O)(=O)CCN3CCOCC3)cc2)cc1	?	7.9µM*	-8%	0	3
CCc1ccccc1NC(=O)CNC(=O)c1cccc(S(=O)(=O)N2CCN(Cc3ccccc3)CC2)c1	/	/	4%	8	28
CC(C)(C)c1cn(-c2ccccc2)c(=S)[nH]1	7.1µM*	7.9µM*	1%	-1	10
N#CCC(=O)Nc1ncc(Cc2ccccc2Cl)s1	13µM*	?	-2%	0	2
S=c1[nH]nc(CCc2ccccc2)n1-c1ccc(Cl)cc1	1.8µM*	?	-6%	4	5
Cc1ccc2cc3cc(C(=O)NC4CC4)oc3nc2c1	-21%	6%	-27%	-3	-4
O=C(Nc1ccc(Cl)cc1Cl)c1n[nH]c(Cn2cncn2)n1	?	-26%	-8%	1	-14
COc1ccc(C(=O)N2CCC3(CC2)CN(c2ncccn2)C3)cc1	-16%	1%	/	/	/
COc1ccc(CCN(C)CCC(=O)Nc2ccc(C)cc2)cc1OC	16%	-1%	5%	1	0
Cc1ccccc1NC(=S)NNc1ncc(C(F)(F)F)cc1Cl	3%	3%	4%	2	3
O=C(CN1CCCCC1)Nc1nc(-c2ccccc2)cs1	-33%	?	-2%	?	6
Cc1nnc(NC(=O)c2sc3ccccc3c2Cl)s1	?	8.9µM*	-9%	-4	4
CCc1ccc(C(O)(CNCc2ccccc2)c2ccccc2)cc1 (stereo unspecified)	-19%	13µM*	-2%	9	0
C=CCn1c2ccccc2c(=O)c2cc(C#CC3(O)CCCCC3)ccc21	?	?	?	8	9
SMILES	RORgamma inh	Gal4-VP16 FLuc	uPA surface inh	TRPV1 agonist	TRPV1 PAM
NC(=S)N/N=C/c1c[nH]c2ccc(OCc3ccccc3)cc12	5µM*	4.5µM*	-6%	-1	6
CC(C)N1CCC(N2CCN(Cc3nc4ccccc4s3)CC2CCO)CC1 (stereo unspecified)	-7%	0%	-9%	2	12
COc1cc2c(cc1OC)CN(C(=S)Nc1ccccc1)CC2	11µM*	-9%	4%	18	-11
[O-][n+]1cccc2c(Br)cc(Br)c(O)c21	0.56µM*	0.71µM*	-3%	-4	15
CC(C)(C)NC(=O)c1nn(Cc2ccccc2)c(=O)c2ccccc12	22%	-17%	4%	?	-22
COc1ccc(C(=O)/C=C/c2ccc(OC(=O)c3cc(OC)c(OC)c(OC)c3)cc2)cc1	1.8µM*	7.1µM*	7%	1	4
